# Screening data as filed in PubChem.
# 12-LOX inh = ALOX12 (human) lipoxygenase inhibition; purified 12hLO, xylenol orange hydroperoxide absorbance; Potency, µM (doses to about 108 µM), inactives show at the highest dose activity change, negative = inhibition, usual class: inhibitors; 1.1% of 580,000 active; AID 1671190; also: potency is read from the fitted curve at half-maximal effect
# Target sequence (P18054 whole entry, looked up): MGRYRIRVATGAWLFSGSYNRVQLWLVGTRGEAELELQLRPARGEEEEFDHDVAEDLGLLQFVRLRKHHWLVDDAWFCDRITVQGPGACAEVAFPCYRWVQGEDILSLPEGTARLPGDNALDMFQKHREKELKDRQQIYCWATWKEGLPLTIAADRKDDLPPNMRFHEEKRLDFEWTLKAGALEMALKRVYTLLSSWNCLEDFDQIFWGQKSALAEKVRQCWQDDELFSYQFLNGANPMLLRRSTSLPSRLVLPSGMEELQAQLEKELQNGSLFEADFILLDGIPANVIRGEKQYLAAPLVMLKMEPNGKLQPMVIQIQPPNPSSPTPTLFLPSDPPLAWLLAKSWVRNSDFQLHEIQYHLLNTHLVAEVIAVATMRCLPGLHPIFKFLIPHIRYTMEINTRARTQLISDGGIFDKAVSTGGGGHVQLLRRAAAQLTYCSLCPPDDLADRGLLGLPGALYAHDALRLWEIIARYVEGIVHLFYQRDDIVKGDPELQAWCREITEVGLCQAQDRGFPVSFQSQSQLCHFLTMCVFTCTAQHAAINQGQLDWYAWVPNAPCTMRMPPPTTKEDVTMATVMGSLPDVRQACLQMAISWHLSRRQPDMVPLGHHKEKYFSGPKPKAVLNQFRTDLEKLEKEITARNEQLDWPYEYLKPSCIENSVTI
#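 Hydroperoxide product was detected by ferrous iron/xylenol orange as the 573 to 405 nm absorbance ratio. Arachidonic acid at 40 uM (final) was turned over for 30 min at room temperature by 150 nM human 12hLO, pH 7.0 Hepes buffer, after 15 min compound preincubation.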
# TDP1 cell noCPT = qHTS for Inhibitors of human tyrosyl-DNA phosphodiesterase 1 (TDP1): qHTS in cells in absence of CPT; 15% of 420,000 active; DT40 Tdp1-/- hTDP1 cells, no CPT, ATP luminescence, 48 h; Potency, µM (top dose mostly 46.2 µM), for inactives: top-dose activity change, negative = growth inhibition, hits mostly inhibitors; also: potency is read from the fitted curve at half-maximal effect; nearly all actives have a fitted effect of over 55% in size
#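 Chicken DT40 Tdp1-/- cells stably complemented with human TDP1 were seeded at 400 cells/well with DMSO in place of 20 nM camptothecin. After compound pinning, cells grew at least 48 hr at 37 °C; viability read by CellTiter-Glo luminescence.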
# TDP1 cell CPT = growth inhibition of DT40 Tdp1-/-;hTDP1 cells with camptothecin (screen for TDP1 inhibitors); chicken DT40 Tdp1-/-;hTDP1 cells + 20 nM CPT, ATP luminescence, 48 h; Potency, µM (highest dose often 46.2 µM), without a hit: at the highest dose activity change, negative = growth inhibition, most hits filed as inhibitors; 12% of 420,000 active; AID 686979; also: potency is read from the fitted curve at half-maximal effect; nearly all actives have a fitted effect of over 55% in size
#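 Cell growth measured by CellTiter-Glo luminescence after a minimum 48 h, 37 C compound exposure with 20 nM CPT in Tdp1-knockout DT40 cells stably expressing hTDP1, seeded 400/well; qHTS titration format.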
# IL1B secr inh = inhibitors of inflammasome signaling (IL-1 beta secretion); THP-1 LPS/ATP IL-1B secretion, AlphaLISA, 16 h; hits give low values; activity change, % at 57.5 µM; 4.7% of 360,000 active; in the data active = activity change below about -50%; inconclusive = mostly about -30% to -49%
#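 Secreted IL-1B measured by AlphaLISA bead assay after 16 h compound exposure of THP-1 cells; compounds (final up to 57.5 uM) added 1 h before LPS (250 ng/mL) and ATP (1.25 mM) stimulation; lower signal means less secretion.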
# HT1080NT lethal = kills 2HG-producing HT-1080-NT fibrosarcoma cells. HT-1080-NT fibrosarcoma viability, CellTiter-Glo ATP luminescence, 48 h. Potency, µM (top dose mostly 46.1 µM), inactives show at the top dose activity, negative = less viability, actives largely listed as cytotoxic. 1.6% of 360,000 active;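 also: NT is the 2HG producing partner of a matched IDH1 knockdown line; potency is read from the fitted curve at half-maximal effect; 0% = DMSO-treated cells and -100% = media-only wells without cells; nearly all actives have a fitted effect of over 55% in size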
#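 750 cells/well, RPMI + 5% FBS; 2 h settle, compound pin-transfer, 48 h at 37 degrees C. CellTiter-Glo 10 min RT, luminescence. Normalized to DMSO and media-only wells.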
# HT1080 IDH1KD tx = kills HT-1080 cells with IDH1 knockdown; 2% of 360,000 active; AID 686971; HT-1080 IDH1 knockdown viability, ATP luminescence, 48 h; Potency, µM (highest dose often 46.1 µM), inactives show at the highest dose activity, negative = toxicity, usual class: cytotoxic;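 also: potency is read from the fitted curve at half-maximal effect; 0% = DMSO wells and -100% = cell-free medium wells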
#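 % activity derives from luminescence (CellTiter-Glo), normalised to DMSO and no-cell wells. HT-1080-IDH1KD cells, 750/well, had 48 h compound exposure at 37 °C.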
# The depositor's hits bear a star; i = inactive; ? = inconclusive; . = no result given; [ ] = dose if it differs, or a comment. Shown is part of a subset that was picked to be rich in hits. Unless noted, calls follow the shape of the dose curve; as a rule, active = well fitted curve in the direction sought with a large enough effect; inconclusive = small, poorly fitted or top-dose-only effect, or another doubt; inactive = no such curve, though single readings can be large; an effect the other way counts as inactive or inconclusive. Unless noted, % is scaled to controls: 0 for no effect and ±100 for the full control effect.
SMILES,12-LOX inh,TDP1 cell noCPT,TDP1 cell CPT,IL1B secr inh,HT1080NT lethal,HT1080 IDH1KD tx
COc1cc(OC)c(C(=O)/C=C/c2ccccc2)c(O)c1O,?,?,?,-100*,-16%,-18%
COc1ccccc1N(C)C(=O)Cn1c(=O)oc2cc(S(=O)(=O)N3CCCC3)ccc21,-25%,?,?,.,.,.
COc1ccc(CCC(=O)N2CCN(c3ccc([N+](=O)[O-])cc3)CC2)cc1OC,-11%,15µM*,?,?,0%,-9%
COc1ccc(/C=C/C(=O)c2cc(F)ccc2OC(=O)c2ccc(OC)c(OC)c2)cc1OC,-15%,-69%,?,-29,?,?
Cc1ccc(C(CCNCc2ccccc2)c2ccco2)cc1 (stereo not drawn),-13%,.,.,.,.,.
C[C@@H](NC(=O)c1cccnc1)c1onc(-c2ccc(Cl)cc2)c1C(=O)O,4%[176 µM],.,.,.,.,.
Cc1cc(NC(=O)CCC(=O)N(Cc2ccco2)C(C(=O)NC2CCCC2)c2ccccc2C)no1 (stereo not drawn),-4%,23µM*,23µM*,-3,-12%,-14%
Cc1ccc(S(=O)(=O)N2CCCCC2)cc1C(=O)N(CCc1ccccc1)Cc1ccccc1,-20%,10µM*,8.2µM*,-14,-3%,-16%
CC(C)c1ccc2[nH]c3c(c2c1)[C@@H]1CCN2C(=O)CCC[C@H](C3)[C@H]12,-10%,15µM*,18µM*,11,1%,3%
CSc1ccc(C(=O)C2CCCN(C(=O)c3ccc4c(c3)no[n+]4[O-])C2)cc1 (stereo not drawn),-4%,13µM*,?,-67*,26%,-7%
Cc1ccc(NC(=O)c2noc(C(C)C)c2[N+](=O)[O-])cc1,-8%,18µM*,13µM*,-21,-11%,?
COCCNC(=O)CCc1ncc(-c2ccc(Cl)cc2Cl)o1,65%,.,.,.,.,.
C/C(=N\N1CCN(C2c3ccccc3-c3ccccc32)CC1)c1ccncc1,?,16µM*,16µM*,-3,4%,-5%[9.24 µM]
COCCOC1CCOC2(CCN(C(=O)Nc3ccc(OC)cc3)CC2)C1 (stereo not drawn),27%,.,.,.,.,.
CCOc1cccc2sc(N(Cc3cccnc3)C(=O)C3=COCCO3)nc12,-1%,.,.,.,.,.
Cc1ccccc1C(=O)OCC(=O)NCC1COc2ccccc2O1 (stereo not drawn),-13%,18µM*,?,0,-3%,10%
O=C(C1CCCC1)N1CCC(CCOc2ccccc2F)C1 (stereo not drawn),41%,.,.,.,.,.
Cc1ccc(NC(=O)CSc2nc(-c3cccs3)cc(C(F)(F)F)n2)cc1C,-19%,5.8µM*,7.3µM*,.,.,.
Cc1cc(C(=O)NC2CCCCC2)c(C)n1-c1ccc(F)cc1,5%,?,?,-83*,0%,-3%
CCN(CC)S(=O)(=O)c1ccc(NS(=O)(=O)c2ccc3ccccc3c2)cc1,-13%,.,.,.,.,.
N#Cc1ccccc1Sc1ccccc1C(=O)NCC(c1ccco1)N1CCCC1 (stereo not drawn),?,?,23µM*,-13,-9%,-13%
C[S+](=O)([O-])N1CC2(CCCN2Cc2ccccn2)Cc2ccccc21 (stereo not drawn),-19%[6.33 µM],.,.,.,.,.
Cc1cccc(C(=O)N2CCCCCCNC(=O)[C@@H]3CCC[C@@H]32)c1,12%,.,.,.,.,.
CN(C)CCCN(C(=O)c1cc(-c2cccs2)nc2ccccc12)c1nc2c(F)cccc2s1,-19%,-11%,?,-74*,?,?
Cc1cc(-c2nn(-c3ccccc3F)cc2CN2CCN(c3ccncc3)CC2)c(C)s1,-30%,?,?,-85*,21µM*,?
SMILES,12-LOX inh,TDP1 cell noCPT,TDP1 cell CPT,IL1B secr inh,HT1080NT lethal,HT1080 IDH1KD tx
Cc1ccccc1C1CCCN1CC(=O)N(CCC#N)c1ccccc1F (stereo not drawn),10%,.,.,.,.,.
COCCCNC(=O)c1ccc(CSc2nc3cccnc3n2Cc2ccc(OC)cc2)cc1,-15%,16µM*,23µM*,.,.,.
COc1ccc(-c2nc(C3CN(C(=O)NCc4ccccc4)C3)no2)cc1,46%,.,.,.,.,.
O=C(CSc1ccc(-c2nc3ccccc3[nH]2)cn1)Nc1ccc2c(c1)OCCO2,.,-24%,-27%,4,0%,-6%
O=C(O)C[C@@H]1CCN(C(=O)C2CCCCC2)C[C@@H]1CCN1CCOCC1,-1%[176 µM],.,.,.,.,.
CCn1cc(C(=O)NCCc2ccccc2)c(=O)c2cc(S(=O)(=O)N3CCCC3)ccc21,-14%,18µM*,?,-17,11%,-18%
COc1ccccc1-c1nnc(SCC(=O)Nc2c(Cl)cccc2Cl)o1,-3%,21µM*,18µM*,-9,-8%,-15%
CCCCNc1c(-c2ccc(SC(C)CC)cc2)nc2ccc(Cl)cn12 (stereo not drawn),?,29µM*,?,0,-6%,-3%
CC1=C(C(=O)OCc2ccccc2)C(c2cccs2)N2C(=O)CCSC2=N1 (stereo not drawn),-1%,-25%,0%,-56*,-15%,-7%
O=C(Oc1cccc(Br)c1)c1cccc2ccccc12,5%,.,.,.,.,.
COc1cc(NC(=O)c2c3c(nc4ccccc24)CCC3)cc(OC)c1,-5%,-8%,-29%,13,?,-29%
O=C(NC(Cc1ccccc1)C(=O)N1CCN(c2ccccc2)CC1)c1ccco1 (stereo not drawn),-2%,.,.,.,.,.
